Results taken from PubChem BioAssay AID1578 (Sanford-Burnham Center for Chemical Genomics, 2009).
The campaign covered roughly 290,000 compounds. About 3,000 (1%) were called active. The list comes from a sample in which actives are over-represented; it also holds similar structures and randomly drawn compounds. Values without a mark were called inactive. No stated cut-off is given here; in the data, active means inhibition mostly above about 36% (no sharp cut-off); inactive means mostly below about 34%.

Experiment: inhibition of NOD1-driven NF-kB reporter – cell-based, luminescence, uHTS, primary screen (AID 1578);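 further: HEK-293T reporter cells stimulated with the NOD1 agonist gamma-tri-DAP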
Conditions: NOD1-driven NF-kB luciferase reporter cells, at 4 µM, stronger effect = higher value
`CCOC(=O)C1CCN(CC(O)COCc2cccs2)CC1` (stereo unspecified) showed an inhibition of -28.2%.
Molecule `COc1ccc(CCNC(=O)C2CCN(S(=O)(=O)c3ccc(OC)cc3)CC2)cc1` has an inhibition of 17.9%.
`Cc1ccc(S(=O)(=O)N(CC(=O)N2CCC(C)CC2)c2ccccc2)cc1` showed an inhibition of -4.7%.
For `Cc1cccc(Oc2ccc(N)cc2)c1`, the inhibition was -25.9%.
`Nc1cc(=O)[nH]n1C1CCN(c2ccccc2)CC1` showed an inhibition of -4%.
`CCCCNC1=CC(=O)C(=O)c2ccccc21` gave an inhibition of -7.1%.
`C=C1CCC[C@]2(C)C[C@H]3OC(=O)C(CN(C)CC(OC)OC)[C@H]3CC12` (stereo partly specified) showed an inhibition of -4.9%.
With `Cc1[nH]n(-c2ccccc2)c(=O)c1C(=O)c1ccccc1` the inhibition was -3.5%.
`CCOc1ccccc1NC(=O)c1cc(C(=O)c2cc(OC)ccc2O)coc1=N` gave an inhibition of -9.3%.
With `O=C(c1ccccc1)N1CCCCC(Cl)C1=O` (stereo unspecified) the inhibition was -29.3%.
With `O=C(N/C(=C/c1ccc(Br)cc1)C(=O)N1CCOCC1)c1ccco1` the inhibition was -24.4%.
In the case of `CNC(=S)Nc1cc(S(=O)(=O)Nc2cc(Cl)ccc2Cl)ccc1N1CCCC1`, the inhibition is reported as 2.1%.
In the case of `CCOc1ccc(OCC)c(S(=O)(=O)n2cc(C)nc2CC)c1`, the inhibition is reported as -17.2%.
Molecule `COc1ccc(CC(=O)NNC(=O)COc2ccc3ccccc3c2)cc1` has an inhibition of -32%.
For `CCCCC(=O)OCC(=O)c1ccc(OCC)cc1`, the inhibition was 31.2% (active).
For `CC1CCN(CC2C(=O)O[C@@H]3C[C@@]4(C)CCC[C@H](C)C4=C[C@H]23)CC(C)(C)C1` (stereo partly specified), the inhibition was 15.4%.
`CC(C)(Oc1ccc(Cl)cc1)C(=O)Nc1ccc2oc(=O)ccc2c1` gave an inhibition of -7.5%.
In the case of `COc1cc(NC(=O)c2ccco2)c(OC)cc1NC(=O)CSc1ncc(-c2ccc(F)cc2)[nH]1`, the inhibition is reported as -33.5%.
Work on `COC(=O)c1c(C)oc(C)c1S(=O)(=O)NCc1ccc(OC)cc1` yielded an inhibition of -3.5%.
`Cc1c(CN(C)Cc2cn(C)nc2-c2ccccc2F)[nH]c2ccccc12` gave an inhibition of -13.2%.
Molecule `COc1ccccc1NC(=S)NC(=O)/C=C/c1ccco1` has an inhibition of -34.4%.
In the case of `CC1CN(C(=O)CN2C(=O)c3ccccc3C2=O)CC(C)O1` (stereo unspecified), the inhibition is reported as -11.2%.
For `COc1ccc(NC(=S)NC(NC(=O)C(C)C)C(Cl)(Cl)Cl)c([N+](=O)[O-])c1` (stereo unspecified), the inhibition was 11.7%.
In the case of `CCOC(=O)C1=C(C)N=C2c3ccccc3C(=O)C2C1c1ccc(C)cc1` (stereo unspecified), the inhibition is reported as 44.1%.
`CC1CCc2nc(/C(C#N)=C/c3cccnc3)sc2C1` (stereo unspecified) gave an inhibition of -52.3%.
For `Cc1[nH]nc(Nc2ccccc2)c1[N+](=O)[O-]`, the inhibition was 75.5% (active).
With `NC(=NCCCCCCN=C(N)/N=C(\N)Nc1ccc(Cl)cc1)/N=C(\N)Nc1ccc(Cl)cc1` the inhibition was 46.6% (active).
In the case of `CSc1ccc(NC(=O)Nc2cccn(Cc3ccccc3)c2=O)cc1`, the inhibition is reported as 46.6%.
Molecule `COC(=O)c1sc(SC)c(S(=O)(=O)C(C)C)c1N/N=C(\C#N)S(=O)(=O)c1ccccn1` has an inhibition of -7.4%.
For `CC(=O)CSc1nnc2c3ccccc3nc(C(C)(C)C)n12`, the inhibition was -19.2%.
`CCc1cc2c(=O)n(Cc3ccccc3)c(SC3CCOC3=O)nc2s1` (stereo unspecified) gave an inhibition of -29.3%.
Work on `CCN(CC(=O)Nc1c(F)cccc1F)C(=O)c1n[nH]c2ccccc12` yielded an inhibition of -21.6%.
`c1ccc(OCc2nnc3sc(C4COc5ccccc5O4)nn23)cc1` (stereo unspecified) gave an inhibition of 1.5%.
Molecule `C[C@@H](O)C1NC(=O)[C@H](CCCCN)NC(=O)c2cc([N+](=O)[O-])cc(I)c2NCCC[C@@H](C(N)=O)NC1=O` (stereo partly specified) has an inhibition of -16%.
Molecule `O=C(NCCN1C(=O)S/C(=C\c2ccc(Cl)cc2)C1=O)c1ccc(F)c(S(=O)(=O)N2CCOCC2)c1` has an inhibition of -0.6%.
In the case of `CCOC(=O)N1CCN(C(=O)Cn2nc(C)c3sc4ccccc4c3c2=O)CC1`, the inhibition is reported as 53.1% (active).
Work on `CCOC(=O)c1ccc(NS(=O)C23CC4CC(CC(C4)C2)C3)cc1` (stereo unspecified) yielded an inhibition of -39.1%.
With `CSc1ccc(C(=O)C2CCCN(S(=O)(=O)c3c(C)noc3C)C2)cc1` (stereo unspecified) the inhibition was -19.9%.
Molecule `Cc1nc2ccc3[nH]snc3c2n1` has an inhibition of 20.2%.
For `Cc1cc(C2=NNC(=NC3CC3)SC2)c(C)n1-c1ccccc1`, the inhibition was 98.3% (active).
Work on `NC(=O)COC(=O)c1ccc(NS(=O)(=O)c2ccc3c(c2)OCCO3)cc1` yielded an inhibition of -9.9%.
In the case of `O=C(N/N=C/c1ccc2cccnc2c1)c1nc2ccccc2c(=O)[nH]1`, the inhibition is reported as -15.6%.
`CC(=O)Nc1cccc(Cn2cccn2)c1` gave an inhibition of 11.3%.
Molecule `CS(=O)(=O)N(CC(=O)NCC1CCCO1)c1cc(Cl)ccc1Cl` (stereo unspecified) has an inhibition of 2.4%.
With `COc1cc(NC(=O)c2ccccc2)c(OC)cc1Cl` the inhibition was -16.7%.
With `Cc1cccc(/C=N/Nc2ccc3ccccc3n2)c1` the inhibition was 63.5% (active).
Work on `O=C1C2CCCN2C(c2ccc(F)cc2)N1c1cccc(Cl)c1` (stereo unspecified) yielded an inhibition of -10.3%.
In the case of `Cc1nn(C(C)(C)C)c(OC(=O)c2cccs2)c1Sc1ccccc1`, the inhibition is reported as 68.5% (active).
Work on `Cc1nc2ccc(NC(=O)c3ccc(Cl)c(S(=O)(=O)N(C)c4ccccc4)c3)cc2s1` yielded an inhibition of 51.8%.
For `Cn1nccc1C(=O)NC1CCCc2c1cnn2-c1cc(F)cc(F)c1` (stereo unspecified), the inhibition was 35.1%.
`O=C(Nc1ccc(NC(=O)c2cccs2)cc1)c1cccs1` gave an inhibition of -30.2%.
For `COc1ccc(C(=O)NCCCc2nc3ccccc3n2Cc2cc(C)ccc2C)cc1OC`, the inhibition was -28.5%.
In the case of `Cn1ncc2c(O/N=C(\N)c3ccc(C(C)(C)C)cc3)ncnc21`, the inhibition is reported as 98.4% (active).
With `COc1ccccc1Nc1ncnc2sccc12` the inhibition was -5.2%.
For `CCc1c(C)nc2ncnn2c1NCCc1ccc(OC)cc1`, the inhibition was 53.3%.
With `COc1ccc(C(=O)C2CCCN(Cc3ccc4nonc4c3)C2)cc1OC` (stereo unspecified) the inhibition was -4.5%.
In the case of `CC1C/C(=N\NC(N)=S)c2cc(Cl)ccc2S1` (stereo unspecified), the inhibition is reported as 3.3%.
For `CC(NC(=O)CCCc1c[nH]c2ccccc12)c1ccc(F)cc1` (stereo unspecified), the inhibition was 51.3% (active).
With `COC(=O)c1sc(N2CCN(c3ccc(Cl)cc3)CC2)nc1N` the inhibition was 66.9% (active).
With `CN1C2=CC=CC=CC2=[N+](C)C12C([N+](=O)[O-])=CC(=[N+]([O-])[O-])C=C2[N+](=O)[O-]` (stereo unspecified) the inhibition was 57.4% (active).
Molecule `O=c1c(-c2ccc(Cl)cc2)c[nH]n1-c1ccccc1` has an inhibition of -5.7%.
With `C[C@]1(C(=O)NCCc2c[nH]c3ccccc23)C=C[C@@H](Cc2ccccc2)N1C(=O)c1ccccc1` the inhibition was 84.6% (active).
Work on `Clc1ccc(CN2CCc3c([nH]c4ccccc34)C2)cc1Cl` yielded an inhibition of -1.2%.
In the case of `CCOc1ccc(CC(=O)NNC(=S)Nc2ccc(OC)c(OC)c2)cc1`, the inhibition is reported as -36.4%.
For `O=S(=O)(NCc1ccc2c(c1)OCO2)c1c(F)cc(F)cc1Br`, the inhibition was -29.4%.
`CC/C(=N\NC(=O)c1ccc(Br)cc1)c1ccccc1` showed an inhibition of -30.9%.
Molecule `COc1ccc2c(c1)C=C(CN1CCC(CO)(CCc3ccccc3)CC1)CO2` has an inhibition of -10%.
In the case of `COc1ccc(Oc2nc3c(c(=O)n(C)c(=O)n3C)n2C)cc1`, the inhibition is reported as 18.3%.
In the case of `CCCC(=O)NC(=S)Nc1cccc(NC(=O)c2ccccc2Cl)c1`, the inhibition is reported as -18.6%.
With `Fc1ccc(/C=N/NC(=S)Nc2ccc(Cl)cc2Cl)cc1` the inhibition was 8.9%.
In the case of `Cc1ccc(CS(=O)(=O)CCC(=O)NCCN2CCCCC2C)cc1` (stereo unspecified), the inhibition is reported as 96.5% (active).
For `O=C(CCN1C(=O)/C(=C/c2ccc3c(c2)OCO3)SC1=S)Nc1ccccc1`, the inhibition was -5.3%.
In the case of `O=C(C1=NN[C@@H]2C(=O)N(c3cccc(F)c3)C(=O)[C@H]12)c1ccc2ccccc2n1`, the inhibition is reported as -47%.
Work on `CC(C)(C)c1cc(C(=S)N2CCN(CCO)CC2)cc(C(C)(C)C)c1O` yielded an inhibition of 11.9%.
`O=C(c1ccccc1)C1CCN(c2ncccc2[N+](=O)[O-])CC1` gave an inhibition of -8.7%.
For `COc1ccc(CCC(=O)O)cc1OC`, the inhibition was -2.3%.
Work on `Cc1ccc(S(=O)(=O)NCc2ccc(C(=O)N3CCCC3)cc2)cc1` yielded an inhibition of -46%.
`Cc1cc(C)c(S(=O)(=O)c2ccccc2)c(OC(=O)c2c(F)cccc2F)n1` showed an inhibition of -38.9%.
`O=C(COC(=O)C12CC3CC(CC(C3)C1)C2)Nc1ccccc1F` showed an inhibition of -23.3%.
With `COc1cccc(-c2nn3c(-c4cccc(C)c4)nnc3s2)c1` the inhibition was -87.2%.
`O=[N+]([O-])c1cc(CN2CCCC2)c2cccnc2c1O` showed an inhibition of 2.2%.
Molecule `Fc1cccc(CN2CCN(Cc3nc(CCc4ccccc4)no3)CC2)c1` has an inhibition of -21.1%.
`Cc1cccc(C)c1OCC(=O)Nc1cccc(C(=O)O)c1` showed an inhibition of -10.3%.
For `C=CCn1c(O)c(CN2CCCCC2)c(C)c(C#N)c1=O`, the inhibition was -25.8%.
In the case of `CCOC(=O)C(=Cc1ccc(Br)cc1)C(=O)OCC`, the inhibition is reported as 36.2% (active).
For `Cc1cccc(C)c1NC(=O)c1ccc(-c2ccc(Cl)cc2Cl)o1`, the inhibition was 73.6% (active).
In the case of `CCN(CC)c1c([N+](=O)[O-])c(=O)n(CC)c2ccccc12`, the inhibition is reported as -5.5%.
In the case of `COc1ccc(CNC(=O)C2(CC(=O)NC(C)(C)C)CCCC2)cc1`, the inhibition is reported as 4.9%.
Work on `CC(Cl)C(=O)c1ccc2c(c1)CCN2C(=O)C1CC1` (stereo unspecified) yielded an inhibition of 43.8%.
In the case of `CC1CN(C(=O)CCC(=O)NCCCN2C(C)CCCC2C)c2ccccc2O1` (stereo unspecified), the inhibition is reported as 26.4%.
Work on `COc1ccc(N/N=C(\C#N)C(N)=O)cc1` yielded an inhibition of -41.5%.
With `CNC(=S)N/N=C/c1cn(Cc2ccc(F)cc2)c2ccccc12` the inhibition was -6.2%.
Work on `CCCO/N=C1/C(=O)N(c2ccccc2)c2ccccc21` yielded an inhibition of 6.1%.
For `CN(C(=O)COC(=O)/C=C/c1cccc([N+](=O)[O-])c1)C1CCS(=O)(=O)C1` (stereo unspecified), the inhibition was 61.3% (active).
Molecule `CCOc1ccc2nc(SC3CC(=O)N(c4ccc(OC)cc4)C3=O)sc2c1` (stereo unspecified) has an inhibition of 15.3%.
With `O=C(Nc1cc(Sc2ccccn2)cc([N+](=O)[O-])c1)c1ccc(Cl)cc1` the inhibition was 74.1% (active).
